Assay outcomes (PubChem)
Pf Dd2 inh = Plasmodium falciparum Dd2 growth inhibition; P. falciparum Dd2 growth, SYBR Green, 72 h; Potency, µM (top dose mostly 28.9 µM), most hits filed as inhibitors; 120,000 tested, 4.3% active; AID 1347417; active = well fitted inhibition curve with a large enough effect; also: nearly all actives have a fitted effect of over 65% in size
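Readout: SYBR Green fluorescence, 485 nm excitation, 535 nm emission, after ~16 h lysis at 37C. Before that, Dd2-infected red cells (2.5% hematocrit) grew 72 h with compound, 29 uM top final concentration.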
Hits are given with their value; i = inactive; [ ] = remark or other dose. Only a selection was taken, and hits are over-represented in it overall.

SMILES	Pf Dd2 inh
CCCN(CC1CCOC1)S(=O)(=O)c1ccc2c(c1)CCC2 (configuration not stated)	i[5.79 µM]
O=C(CC1N=C2c3ccccc3N=C(SCC(=O)Nc3ccc(F)cc3)N2C1=O)NCc1cccs1 (configuration not stated)	i
COc1ccccc1-c1noc(-c2nnn3c2COC(c2ccc(C)cc2C)C3)n1 (configuration not stated)	i
COc1ccc(C[C@H](NC(=O)[C@@]2(O)C[C@@H](O)[C@H](O)[C@@H](NC(=O)Cc3cccs3)C2)C(N)=O)cc1	i
Cn1cccc1C(=O)C(=O)N1CCC(O)(CN2CCOCC2)C(C)(C)C1 (configuration not stated)	i
COc1ccc(Nc2nc3c(S(=O)(=O)c4ccc(C)cc4)nnn3c3ccsc23)cc1Cl	i
CCN1CC(C(=O)NCc2cccc(-c3ccccc3)c2)CCC1=O (configuration not stated)	i
CC1(c2ccccc2)N(Cc2ccccc2)C(=O)OC12CCN(C(=O)CN1CCOCC1)CC2 (configuration not stated)	i
O=[S+]1([O-])NC2(CCN(CC3CCCCC3)C2)CNc2ccccc21 (configuration not stated)	i
CCCCn1c(NCc2ccc(OC)cc2O)nc2ccccc21	7.94µM
COc1ccc(NC(=O)CSc2c3c(nc4ccccc24)CCC3)cc1Cl	i
Cn1cccc1CNC(=O)Cn1nc2c(cc1=O)CCCCC2	i
CC(=O)N1c2ccc(S(=O)(=O)NCC3CCC(C(=O)Nc4ccc(C)c(C)c4)CC3)cc2CC1C (configuration not stated)	i
COc1ccc(CCNC(=O)c2ccc3c(c2)N(Cc2cccc(C)c2)C(=O)c2ccccc2S3(=O)=O)cc1OC	i
CC(C)NC(=O)N[C@H]1CCN(C(=O)CC(C)(C)C)[C@@H]1C(=O)N[C@H](Cc1c[nH]c2ccccc12)C(N)=O	i
COc1ccc(-c2cc3c(nc2-c2ccccc2)nc(C(=O)NCCN(C)C)n3C)cn1	7.1µM
O=C1CC(c2ccccc2)N(Cc2cn[nH]c2-c2cccs2)CCCCCN1 (configuration not stated)	i
COc1ccc(C(=O)Nc2ccc([C@@H](O)[C@H]3COCC(=O)N3Cc3ccc(F)cc3)cc2)cc1OC	i
COc1cc2c(cc1OC)C(COc1ccc3c(C)cc(=O)oc3c1)N(C(=O)c1ccc(Cl)cc1)CC2 (configuration not stated)	8.9µM
O=C(C1CCCO1)N1CCC(N(Cc2ccccc2)C2CCOCC2)CC1 (configuration not stated)	i
CC1=C[C@@H](CNC(=O)CCC(=O)O)[C@H](C(C)C)C[C@H]1CC(=O)NCc1ccc(C#N)cc1	i
COc1ccc(CCNC(=O)c2ccc(Nc3nc4ccccc4n4nnnc34)cc2)cc1OC	8.91µM
CC(C)c1noc(-c2cn(C3CCN(C(=O)c4cccc5[nH]ccc45)C3)nn2)n1 (configuration not stated)	i
COc1ccccc1-c1noc(-c2nnn3c2COC(c2ccc(Cl)cc2)C3)n1 (configuration not stated)	i
CC(C)CN(CC(C)C)S(=O)(=O)c1ccc(C(=O)Nc2sc3c(c2C(N)=O)CCN(C(C)C)C3)cc1	i
SMILES	Pf Dd2 inh
CN(CC(=O)N1CC[C@H](N(C)C)[C@H](CCC(=O)O)C1)Cc1ccccc1F	i
Cc1ccccc1Cn1c2ccccc2c2cnn(CC(=O)NCc3ccccn3)c(=O)c21	i
CCOc1cc(C2CC(=O)Nc3cc4c(cc32)OCCO4)ccc1O (configuration not stated)	i
CN(c1ccccc1)S(=O)(=O)c1ccc(NC(=O)c2nc(S(C)(=O)=O)ncc2Cl)cc1	i[5.79 µM]
Cc1ncccc1OC1(C(=O)NCc2cn3c(n2)SCC3)CCNCC1	i
O=C(c1ccccc1F)N1CCC(Oc2ccccc2)C1 (configuration not stated)	i
CCc1nc2c(c(-c3ccc(O)cc3)n1)CCN(C(=O)c1ccc(F)cc1)CC2	i
O=c1[nH]c(C2CCCN(CC3CCCC3)C2)nc2ccc(F)cc12 (configuration not stated)	2.2µM
Cc1cc(C(=O)NCc2c(C)ncc3c2CCNC3)n[nH]1	i
COc1ccc(Cl)cc1C(=O)N(C)C1CCc2nnc(C)n2CC1 (configuration not stated)	i
COC(=O)[C@@H]1Cc2c([nH]c3ccccc23)[C@H]2C[C@H](NC[C@H]3CCCO3)C[C@@H](c3ccccc3F)N21	i
Cc1ccc(C2=NC3(CCN(C(=O)c4ccc(C)s4)CC3)ON2)cc1	i
Cn1cnc(S(=O)(=O)N2CC(F)(F)C[C@H]2c2nc(C3CC3)no2)c1	i
CCc1nc2c(c(-c3ccc(Cl)cc3)n1)CN(Cc1cccc(OC)c1)CC2	10µM
CCCC(=O)NCCc1nc2ccccc2n1Cc1c(F)cccc1Cl	i
COc1ccc(OC)c(S(=O)(=O)N2CCC(n3cnnc3C)CC2)c1	i
C=CCN1CCN(C(=O)CCC[C@@H]2[C@H]3CCCN4CCC[C@@H](CN2Cc2ccccc2)[C@@H]34)CC1	i
Cc1ccc(Nc2nnc(-c3ccc(C)c(S(=O)(=O)N4CCOCC4)c3)c3ccccc23)c(C)c1	7.9µM
CCC(=O)NCCC1CCN(C(=O)Nc2ccc(C)c(F)c2)CC1	i
Cc1cccc(OCC(=O)N2CCC(OC3CCN(C)CC3)CC2)c1	i
Cc1cnc(C(=O)NC2CCN(C(=O)N3CC4CC(C3)[C@H]3CCCC(=O)N3C4)CC2)cn1 (some centres not stated)	i
O=C(C1CCN(c2nc(-c3ccccc3)nc3c2CCC3)CC1)N1CCNCC1	12.6µM
